Reference: PubChem BioAssay (Tox21)
A number with no mark means an inactive call. Results filed as inconclusive are left out. A call without a number means that no potency is given here. Active and inactive are the calls of the source. Unless noted, calls come from the whole dose curve; as a rule, active = well fitted curve in the direction sought with a large enough effect in the repeat runs; inconclusive = weak or mixed curves; inactive = no such curve, though single readings can be large; an effect the other way counts as inactive or inconclusive.

Experiments:
[1] = qHTS assay for small molecule agonists of the p53 signaling pathway (AID 651631; calls by dose curve; note: nearly all actives have a fitted effect of over 15% in size)
Outline: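 Read-out is beta-lactamase FRET fluorescence measured 2 h after substrate addition at room temperature, in HCT-116 cells with a p53 response element-driven reporter exposed to compounds for 16 h at 37 °C.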

[2] = qHTS assay for small molecules that induce genotoxicity in human embryonic kidney cells expressing luciferase-tagged ATAD5 (AID 651632); note: nearly all actives have a fitted effect of over 15% in size
Outline: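 HEK293T cells carrying luciferase-tagged ATAD5 were given compound or DMSO vehicle and incubated 16 hr at 37C, 5% CO2. Luciferase activity was read after 30 min at room temperature with Amplite; a rise signals genotoxic stress.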

[3] = qHTS assay for small molecule agonists of the p53 signaling pathway - cell viability (AID 651633; calls by dose curve;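 note: p53RE-bla HCT reporter cells with a stable beta-lactamase p53 reporter; series mostly up to about 83 µM; nearly all actives have a fitted effect of over 30% in size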)
Outline: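 p53RE-bla cells, seeded at 4,000 per well and rested 5 h at 37 C/5% CO2, received compounds in DMSO for 16 h at 37 C. CellTiter-Glo was then added, and luminescence was read after 30 min at room temperature to gauge cytotoxicity.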

[4] = qHTS assay for small molecules that induce genotoxicity in human embryonic kidney cells expressing luciferase-tagged ATAD5 - cell viability (AID 651634; calls by dose curve; note: nearly all actives have a fitted effect of over 25% in size)
Outline: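 HEK293T cells carrying luciferase-tagged ATAD5, 2,000 cells/well, exposed to compound for 15.5 hr at 37C. Viability read as live-cell protease activity by CellTiter-Fluor fluorescence after 30 min at 37C.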

[5] = qHTS assay for small molecule disruptors of the mitochondrial membrane potential - cell viability (AID 720634; calls by dose curve;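 note: human HepG2 liver cancer cells; series mostly up to about 83 µM; nearly all actives have a fitted effect of over 20% in size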)
Outline: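 HepG2 cells, 2,000 per well, attached overnight, then treated 1 hr at 37 C, 5% CO2. Viability read as ATP by CellTiter-Glo luminescence after 30 min at room temperature. Read in the same wells as the m-MPI membrane-potential dye assay.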

[6] = qHTS assay to test for compound auto fluorescence at 590 nm (red) in HepG2 cells (AID 720674)
Outline: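 Rose Bengal sodium served as the red fluorophore standard. HepG2 monolayers (overnight attachment, MEM with 10% FBS) were exposed to test compounds for 1 hr at 37 C and read at Ex 540/Em 590 nm.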

[7] = qHTS assay to test for compound auto fluorescence at 535 nm (green) in HepG2 cells (AID 720675)
[8] = qHTS assay to test for compound auto fluorescence at 460 nm (blue) in HEK293 cells (AID 720678)
Outline: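 Measured: blue fluorescence (Ex 405/Em 460 nm) of compound-treated HEK293 cells, incubated overnight at 37C with 5% CO2 and scaled to triamterene equivalents.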

[9] = qHTS assay to test for compound auto fluorescence at 590 nm (red) in HEK293 cells (AID 720679)
Outline: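 Using HEK293 cells at 2,000 per well, the screen added 23 nL of each compound after cell attachment and incubated overnight (37C, 5% CO2). The plate reader then captured red-label fluorescence, Ex/Em 540/590nm.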

[10] = qHTS assay for small molecule disruptors of the mitochondrial membrane potential (AID 720635); note: potency is the fitted concentration of half-maximal effect
Outline: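 HepG2 cells (2,000/well) attached overnight at 37C, then took compound for 1 hr at 37C, 5% CO2. Mito-MPS dye was added for 30 min; fluorescence was read at 490/535 nm (monomers) and 540/590 nm (aggregates).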

SMILES	outcome [1]	outcome [2]	outcome [3]	Potency [4]	outcome [5]	outcome [6]	outcome [7]	outcome [8]	outcome [9]	Potency [10]	fluorescence, relative to Rose Bengal [6]	fluorescence, % of fluorescein control [7]	fluorescence, % of triamterene [8]	fluorescence, % of fluorescent control [9]
CCCCCCCCOC(C)=O	inactive	inactive	inactive	inactive	inactive	inactive	inactive	inactive	inactive	–	–	–	–	–
FC(F)(F)c1ccc(Cl)cc1Cl	inactive	inactive	inactive	inactive	inactive	inactive	inactive	inactive	inactive	–	–	–	–	–
CCC(O)C(C)(C)C (centres undefined)	inactive	inactive	inactive	inactive	–	inactive	inactive	inactive	inactive	inactive	–	–	–	–
CCCCC(=O)N(C)C	inactive	inactive	inactive	inactive	–	inactive	inactive	inactive	inactive	inactive	–	–	–	–
O=C(O)c1ccccc1C(=O)Nc1ccc(S(=O)(=O)Nc2nccs2)cc1	inactive	inactive	inactive	inactive	–	inactive	inactive	inactive	–	inactive	–	–	–	–
CCNC(=O)NCCCOc1cccc(CN2CCCCC2)c1	inactive	inactive	inactive	inactive	inactive	inactive	inactive	inactive	inactive	–	–	–	–	–
C1CCN2C[C@@H]3C[C@@H](CN4CCCC[C@@H]34)[C@H]2C1	inactive	inactive	inactive	inactive	–	–	–	–	–	inactive	0.0708% [at 18.6 µM]	-0.0003% [at 18.6 µM]	0.214% [at 18.6 µM]	-0.036% [at 18.6 µM]
CCC(C)(C)C1CCC(=O)CC1	inactive	inactive	inactive	inactive	–	inactive	inactive	inactive	inactive	inactive	–	–	–	–
CCN(Cc1cccc(S(=O)(=O)O)c1)c1ccccc1	inactive	inactive	inactive	inactive	inactive	inactive	inactive	–	inactive	–	–	–	–	–
CCOC(=O)CC(CC(=O)OCC)(OC(C)=O)C(=O)OCC	inactive	inactive	inactive	inactive	–	inactive	inactive	inactive	inactive	–	–	–	–	–
CC(=O)/C=C/c1ccco1	inactive	inactive	inactive	inactive	–	inactive	inactive	inactive	–	inactive	–	–	–	–
Cc1ccccc1OCC1CO1 (centres undefined)	inactive	inactive	inactive	inactive	–	inactive	inactive	–	–	–	–	–	–	–
NS(=O)(=O)c1ccc(Cl)c(S(N)(=O)=O)c1	inactive	inactive	inactive	inactive	inactive	inactive	inactive	–	inactive	–	–	–	–	–
CCCCCC1CCCC(=O)O1 (centres undefined)	inactive	inactive	inactive	inactive	–	inactive	inactive	inactive	–	inactive	–	–	–	–
CN(C)CCOCCN(C)CCO	inactive	inactive	inactive	inactive	–	inactive	inactive	inactive	–	–	–	–	–	–
CCCCC/C=C/CC(=O)OC	inactive	inactive	inactive	inactive	inactive	inactive	inactive	inactive	inactive	–	–	–	–	–
CC(=O)OCCCc1ccccc1	inactive	inactive	inactive	inactive	–	inactive	inactive	inactive	inactive	inactive	–	–	–	–
C=C[Si](C)(C)O[Si](C)(C)C=C	inactive	inactive	inactive	inactive	–	inactive	inactive	inactive	inactive	inactive	–	–	–	–
NS(=O)(=O)c1ccccc1OC(F)(F)F	inactive	inactive	inactive	inactive	inactive	inactive	inactive	–	inactive	–	–	–	–	–
CCCCOC(=O)C(=O)OCCCC	inactive	inactive	inactive	inactive	inactive	inactive	inactive	–	inactive	–	–	–	–	–
Oc1ccccc1Cc1ccccc1O	inactive	inactive	inactive	inactive	–	inactive	inactive	–	inactive	7.7 µM (active)	–	–	–	–
CC1(N)CCC(C(C)(C)N)CC1 (centres undefined)	inactive	inactive	inactive	inactive	–	inactive	inactive	inactive	inactive	inactive	–	–	–	–
CC(=O)OC(C)(C)Cc1ccccc1	inactive	inactive	inactive	inactive	–	inactive	inactive	inactive	inactive	inactive	–	–	–	–
CC(C)CCCC(C)CC=O (centres undefined)	inactive	inactive	inactive	inactive	inactive	inactive	inactive	inactive	inactive	–	–	–	–	–
Nc1cc(C(=O)O)ccc1Cl	inactive	inactive	inactive	inactive	–	inactive	inactive	inactive	inactive	inactive	–	–	–	–
CO[Si](CCCS)(OC)OC	inactive	inactive	inactive	inactive	–	inactive	inactive	inactive	inactive	inactive	–	–	–	–
O=C(O)Cc1cccc(-c2cc(CCCCCCc3ccc(O[C@H]4O[C@H](CO)[C@@H](O)[C@H](O)[C@@H]4O)c(-c4cccc(CC(=O)O)c4)c3)ccc2O[C@H]2O[C@H](CO)[C@@H](O)[C@H](O)[C@@H]2O)c1	inactive	inactive	inactive	inactive	inactive	inactive	inactive	inactive	inactive	–	–	–	–	–
